Laboratory results from the supplement of paper PMC8866396.
± gives the standard deviation of the averaged measurements.

What was measured:
IL-6-GFP PC-9GR = experiment: cell viability (CCK-8 OD) relative to DMSO control (fraction of control); higher = more viable cells; settings: compound concentration: 10 uM; treatment time: 48 h
How it was run: (§1)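 A purchased 510-compound library was screened at a final 10 μM for 48 h against PC-9 and PC-9GR lung cancer cells overexpressing IL-6-GFP via a lentiviral construct, seeded at 3000 cells/well in 96-well plates. GFP imaging was done on a parallel plate set. For viability, CCK-8 absorbance was recorded and each well's optical density was divided by that of the vehicle control well. There were two independent replicates.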

IL-6-GFP PC-9 = experiment: as above; settings: compound concentration: 10 uM; treatment time: 48 h
How it was run: as §1

| Compound | cell viability (IL-6-GFP PC-9GR) | cell viability (IL-6-GFP PC-9) |
| --- | --- | --- |
| CCC1(O)CC2CN(CCc3c([nH]c4ccccc34)C(C(=O)OC)(c3cc4c(cc3OC)N(C=O)C3C(O)(C(=O)OC)C(OC(C)=O)C5(CC)C=CCN6CCC43C65)C2)C1 (configuration not stated) [Vincristine] | 0.556 ± 0.22 | 0.631 ± 0.041 |
| CC(C)(C)OC(=O)NC1CCCCC/C=C\C2CC2(C(=O)NS(=O)(=O)C2CC2)NC(=O)C2CC(OC(=O)N3Cc4cccc(F)c4C3)CN2C1=O (configuration not stated) [Danoprevir (ITMN-191)] | 1.1 ± 0.02 | 0.931 ± 0.15 |
| CC/C(=C(\c1ccccc1)c1ccc(OCCN(C)C)cc1)c1ccccc1.O=C(O)CC(O)(CC(=O)O)C(=O)O [Tamoxifen] | 1.2165 ± 0.0005 | 0.589 ± 0.053 |
| CCCCCCCCc1ccc(CCC(N)(CO)CO)cc1 [Fingolimod] | 0.513 ± 0.18 | 0.924 ± 0.37 |
| CNC(=O)c1cc(Oc2ccc(NC(=O)Nc3ccc(Cl)c(C(F)(F)F)c3)cc2)ccn1 [Sorafenib] | 0.634 ± 0.37 | 0.565 ± 0.1 |
| NC(CO)(CO)CO.O=C(c1ccccc1)c1ccc2n1CCC2C(=O)O (configuration not stated) [Ketorolac tromethamine salt] | 0.948 ± 0.075 | 1.05 ± 0.19 |
| O=C(/C=C/c1ccc(O)c(O)c1)OC(Cc1ccc(O)c(O)c1)C(=O)O (configuration not stated) [Rosmarinic acid] | 1.12 ± 0.24 | 1.14 ± 0.059 |
| CC(C(=O)[O-])c1cccc(Oc2ccccc2)c1.CC(C(=O)[O-])c1cccc(Oc2ccccc2)c1.[Ca+2] (configuration not stated) [Fenoprofen Calcium] | 1.26 ± 0.064 | 0.938 ± 0.013 |
| Cc1c(Cl)cccc1Nc1ccccc1C(=O)O [Tolfenamic Acid] | 1.39 ± 0.44 | 1.18 ± 0.046 |
| CC(=O)[N-]S(=O)(=O)c1ccc(N)cc1.[Na+] [Sulfacetamide Sodium] | 0.982 ± 0.12 | 1.1 ± 0.014 |
| CC(C)C1C(=O)NC(CCCNC(=N)N)C(=O)NCC(=O)NC(CC(=O)O)C(=O)NC(Cc2ccccc2)C(=O)N1C.O=C(O)C(F)(F)F (configuration not stated) | 1.13 ± 0.28 | 1.26 ± 0.087 |
| CC[N+](CC)(CC)CCOc1cccc(OCC[N+](CC)(CC)CC)c1OCC[N+](CC)(CC)CC.[I-].[I-].[I-] [Gallamine Triethiodide] | 1.34 ± 0.31 | 1.202 ± 0.0034 |
| CN1CCC(=C2c3ccccc3CCn3c(C=O)cnc32)CC1 [Alcaftadine] | 0.751 ± 0.18 | 1.07 ± 0.21 |
| CC(=O)OCC1OC(n2ccc(=O)[nH]c2=O)C(OC(C)=O)C1OC(C)=O (configuration not stated) [uridine triacetate] | 1.59 ± 0.3 | 1.175 ± 0.0034 |
| C=CCC1/C=C(\C)CC(C)CC(OC)C2OC(O)(C(=O)C(=O)N3CCCCC3C(=O)OC(/C(C)=C/C3CCC(O)C(OC)C3)C(C)C(O)CC1=O)C(C)CC2OC (configuration not stated) [Tacrolimus (FK506)] | 1.14 ± 0.079 | 1.34 ± 0.11 |
| S=c1nc[nH]c2nc[nH]c12 [Mercaptopurine (6-MP)] | 1.13 ± 0.24 | 1.33 ± 0.29 |
| Nc1ccc(F)cc1NC(=O)c1ccc(CNC(=O)/C=C/c2cccnc2)cc1 [Tucidinostat (Chidamide)] | 0.836 ± 0.38 | 0.606 ± 0.23 |
| CC(C)CC(NC(=O)C(Cc1ccccc1)NC(=O)c1cnccn1)B(O)O (configuration not stated) [Bortezomib (PS-341)] | 0.105 ± 0.11 | 0.14 ± 0.057 |
| COC(c1ccccc1)(c1ccccc1)C(Oc1nc(C)cc(C)n1)C(=O)O (configuration not stated) [Ambrisentan] | 1.22 ± 0.077 | 1.25 ± 0.37 |

| Compound | cell viability (IL-6-GFP PC-9GR) | cell viability (IL-6-GFP PC-9) |
| --- | --- | --- |
| Nc1cc(C(Cl)=C(Cl)Cl)c(S(N)(=O)=O)cc1S(N)(=O)=O [Clorsulon] | 1.21 ± 0.16 | 1.08 ± 0.11 |
| COC1=C(OC)C(=O)C(CCCCCCCCCCO)=C(C)C1=O [Idebenone] | 1.12 ± 0.088 | 0.816 ± 0.0099 |
| N#CC1CC2CC2N1C(=O)C(N)C12CC3CC(CC(O)(C3)C1)C2.O (configuration not stated) [Saxagliptin hydrate] | 0.79 ± 0.18 | 1.14 ± 0.091 |
| CC1=C(/C=C/C(C)=C/C=C/C(C)=C/C(=O)O)C(C)(C)CCC1 [Tretinoin] | 1.45 ± 0.45 | 1.03 ± 0.15 |
| COc1cc(-c2coc3cc4c(c(OC)c3c2=O)OCO4)cc(OC)c1OC [Irisflorentin] | 0.826 ± 0.2 | 1.04 ± 0.12 |
| CCOC(=O)N1CCC(=C2c3ccc(Cl)cc3CCc3cccnc32)CC1 [Loratadine] | 1.12 ± 0.032 | 0.934 ± 0.18 |
| CC(C)(C)c1nc(-c2cccc(NS(=O)(=O)c3c(F)cccc3F)c2F)c(-c2ccnc(N)n2)s1.CS(=O)(=O)O [Dabrafenib Mesylate] | 0.922 ± 0.18 | 0.921 ± 0.19 |
| CC1CNc2c(cccc2S(=O)(=O)NC(CCCNC(=N)N)C(=O)N2CCC(C)CC2C(=O)O)C1.O (configuration not stated) [Argatroban Monohydrate] | 1.49 ± 0.35 | 1.12 ± 0.23 |
| COc1cc2c(cc1OC)C1CC(OC(=O)C(N)C(C)C)C(CC(C)C)CN1CC2.Cc1ccc(S(=O)(=O)O)cc1.Cc1ccc(S(=O)(=O)O)cc1 (configuration not stated) [Valbenazine tosylate] | 0.833 ± 0.14 | 1.01 ± 0.084 |
| Cl.c1ccc(CN(CC2=NCCN2)c2ccccc2)cc1 [Antazoline HCl] | 0.998 ± 0.082 | 1.31 ± 0.11 |
| O=C(O)COc1nn(Cc2ccccc2)c2ccccc12 [Bendazac] | 1.85 ± 0.092 | 1.14 ± 0.11 |
| CCOC(=O)c1c(N)sc2c1CCN(Cc1ccccc1)C2.Cl [Tinoridine hydrochloride] | 1.12 ± 0.27 | 1.12 ± 0.061 |
| CNC1CCC(c2ccc(Cl)c(Cl)c2)c2ccccc21.Cl (configuration not stated) [Sertraline HCl] | 0.338 ± 0.063 | 0.664 ± 0.35 |
| Cc1ccc(C2OC(CO)C(O)C(O)C2O)cc1Cc1ccc(-c2ccc(F)cc2)s1 (configuration not stated) [Canagliflozin] | 1.14 ± 0.12 | 1.16 ± 0.15 |
| CNC(=O)c1cc(Oc2ccc(NC(=O)Nc3ccc(Cl)c(C(F)(F)F)c3)c(F)c2)ccn1.O [Regorafenib Monohydrate] | 0.659 ± 0.32 | 0.21 ± 0.28 |
| Nc1ccc(O)c(C(=O)O)c1 [Mesalamine] | 1.27 ± 0.035 | 1.06 ± 0.072 |
| CC1=C(CC(=O)O)c2cc(F)ccc2/C1=C\c1ccc(S(C)=O)cc1 (configuration not stated) [Sulindac] | 1.12 ± 0.075 | 0.821 ± 0.32 |
| Cc1nnc(C(=O)NC(C)(C)c2nc(C(=O)NCc3ccc(F)cc3)c(O)c(=O)n2C)o1 [Raltegravir (MK-0518)] | 1.21 ± 0.063 | 1.39 ± 0.3 |
| CC1(C(=O)O)CCC2(C)CCC3(C)C(=CC(=O)C4C5(C)CCC(OC6OC(C(=O)O)C(O)C(O)C6OC6OC(C(=O)O)C(O)C(O)C6O)C(C)(C)C5CCC43C)C2C1.N.N (configuration not stated) [Diammonium Glycyrrhizinate] | 1.11 ± 0.22 | 1.19 ± 0.07 |

| Compound | cell viability (IL-6-GFP PC-9GR) | cell viability (IL-6-GFP PC-9) |
| --- | --- | --- |
| NC(=O)c1cccc2cn(-c3ccc(C4CCCNC4)cc3)nc12 (configuration not stated) [Niraparib (MK-4827)] | 0.841 ± 0.011 | 0.918 ± 0.045 |
| C/C=C(/C)C(=O)OC1C(OC(C)=O)C2(CO)C(O)CC3(C)C(=CCC4C5(C)CCC(OC6OC(C(=O)O)C(OC7OC(CO)C(O)C(O)C7O)C(O)C6OC6OC(CO)C(O)C(O)C6O)C(C)(CO)C5CCC43C)C2CC1(C)C (configuration not stated) [Escin] | 0.999 ± 0.079 | 1.14 ± 0.22 |
| CN(C)C(=O)COC(=O)Cc1ccc(OC(=O)c2ccc(NC(=N)N)cc2)cc1.CS(=O)(=O)O [Camostat Mesilate] | 0.986 ± 0.098 | 1.13 ± 0.049 |
| O=C(CCCc1ccccc1)[O][Na] [Sodium Phenylbutyrate] | 0.51 ± 0.067 | 0.0369 ± 0.035 |
| NC(=S)N/N=C/c1ncccc1N [Triapine] | 0.255 ± 0.16 | 0.287 ± 0.024 |
| O=C(O)c1ccccc1Nc1cccc(C(F)(F)F)c1 [Flufenamic acid] | 1.15 ± 0.34 | 1.14 ± 0.15 |
| COc1cc2c(Nc3ccc(Br)cc3F)ncnc2cc1OCC1CCN(C)CC1 [Vandetanib (ZD6474)] | 0.578 ± 0.024 | 0.551 ± 0.059 |
| CCOC(=O)C(CCc1ccccc1)NC1CSC(c2cccs2)CN(CC(=O)O)C1=O (configuration not stated) [Temocapril] | 0.726 ± 0.078 | 1.14 ± 0.099 |
| COc1cccc2c1C(=O)c1c(O)c3c(c(O)c1C2=O)CC(O)(C(=O)CO)CC3OC1CC(N)C(O)C(C)O1.Cl (configuration not stated) [Epirubicin HCl] | 0.141 ± 0.14 | 0.1407 ± 0.00071 |
| CN(C)C/C=C/C(=O)Nc1cc2c(Nc3ccc(F)c(Cl)c3)ncnc2cc1OC1CCOC1 (configuration not stated) [Afatinib (BIBW2992)] | 0.542 ± 0.058 | 0.294 ± 0.038 |
| CC(=O)O.CCNC(=O)C1CCCN1C(=O)C(CCCNC(=N)N)NC(=O)C(CC(C)C)NC(=O)C(CC(C)C)NC(=O)C(Cc1ccc(O)cc1)NC(=O)C(CO)NC(=O)C(Cc1c[nH]c2ccccc12)NC(=O)C(Cc1c[nH]cn1)NC(=O)C1CCC(=O)N1 (configuration not stated) [Leuprolide Acetate] | 1.16 ± 0.31 | 1.28 ± 0.073 |
| CC(C)=CCOc1ccc(/C=C/C(=O)c2ccc(OCC=C(C)C)cc2OCC(=O)O)cc1 [Sofalcone] | 0.969 ± 0.2 | 1.01 ± 0.23 |
| O=C(CCCCCCC(=O)Nc1ccccc1)NO [Vorinostat (SAHA, MK0683)] | 0.449 ± 0.048 | 0.418 ± 0.095 |
| CS(=O)(=O)Nc1cc2occ(NC=O)c(=O)c2cc1Oc1ccccc1 [Iguratimod] | 1.46 ± 0.37 | 1.02 ± 0.19 |
| Cc1ccc(C(=O)Nc2ccc(CN3CCN(C)CC3)c(C(F)(F)F)c2)cc1C#Cc1cnc2cccnn12 | 0.464 ± 0.3 | 0.378 ± 0.19 |
| O=C(O)CCCN1CCC(OC(c2ccc(Cl)cc2)c2ccccn2)CC1.O=S(=O)(O)c1ccccc1 (configuration not stated) [Bepotastine Besilate] | 0.9937 ± 0.0023 | 0.84 ± 0.015 |
| CCC(=O)OCC(=O)C1(OC(=O)CC)C(C)CC2C3CCC4=CC(=O)C=CC4(C)C3(Cl)C(O)CC21C (configuration not stated) [Beclomethasone dipropionate] | 0.987 ± 0.24 | 0.797 ± 0.12 |
| CNC(=O)c1ccc(N2C(=S)N(c3ccc(C#N)c(C(F)(F)F)c3)C(=O)C2(C)C)cc1F [Enzalutamide (MDV3100)] | 1.04 ± 0.077 | 0.808 ± 0.099 |
